This is part of a sample that, as a whole, favours compounds with a hit. Of some 83,000 tested, about 20% had one in any assay.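 48-hour exposure, single concentration, 96-well plates; percent growth endpoint where 0 means no net growth. Active: below 10.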 Unmarked numbers belong to inactive results. Activity calls are given as the source filed them.
Tested on: MDA-MB-468 breast
Assay: NCI-60 one-dose screen, 48 h (100 = growth as untreated, 0 = no growth, -100 = all killed)
Conditions: 10 µM unless noted

Q: `O=C(Nc1cccnc1)c1ccc2ccc3ccc(C(=O)Nc4cccnc4)nc3c2n1` was tested. Which growth did it give?
A: -1.83% (active)

Q: Which growth does the source give for `Cc1c([N+](=O)[O-])cc(C(C)(C)C)cc1[N+](=O)[O-]` here?
A: 90.6%

Q: `CCn1c2ccc(/C=N/OCCCN(C)C)cc2c2cc(/C=N/OCCCN(C)C)ccc21` was tested. Which growth did it give?
A: -66.6% (active)

Q: With `O=[N+]([O-])c1c(O)c(Cl)cc(Cl)c1Cl` as the molecule, how does the growth read?
A: 91.2%

Q: Which growth does the source give for `O=C(NCCN1CCOCC1)OCc1nc2nc(Cl)nc(N3CCOCC3)c2[nH]1` here?
A: 10.1%

Q: With `N=c1ccn2c(n1)O[C@@H]1[C@@H](O)[C@H](CO)O[C@@H]12` as the molecule, how does the growth read?
A: 77.1%

Q: Which growth does the source give for `COC(=O)C(Sc1ccc(Cl)cc1)C1SC(=S)N(Cc2ccccc2)C1=O` (stereo not given) here?
A: 94.7%

Q: `CCCCN(C)N=Nc1ccc(C(N)=O)cc1` was tested. Which growth did it give?
A: 102%

Q: Which growth does the source give for `CCCCCCCCCCCC[n+]1ccc2ccccc2c1` here?
A: -30% (active)

Q: With `COC(=O)[C@]12CC[C@@H](C)[C@H](C)[C@@H]1C1=CC[C@@H]3[C@@]4(C)C(C=O)=C[C@@](C)(COC(=O)c5ccco5)[C@@H]4C(=O)C[C@@]3(C)[C@]1(C)CC2` as the molecule, how does the growth read?
A: 9.8% (active)

Q: With `O=C(OCCBr)c1ccc(Cl)c([N+](=O)[O-])c1` as the molecule, how does the growth read?
A: -79.8% (active)

Q: `C=CCC(O)C=C` (stereo not given) was tested. Which growth did it give?
A: 102%

Q: How did the growth turn out when `COc1ccc(/C=C/c2nc(Nc3ccc(S(=O)(=O)NC(C)=O)cc3)c3ccccc3n2)cc1` was run?
A: 53.2%

Q: For `COc1cc2oc(-c3ccc(O)cc3)cc(=O)c2c(O)c1I`, which growth is on record?
A: 105%

Q: Which growth does the source give for `Oc1ccc2c(c1)CCc1ccccc1-2` here?
A: 105%

Q: With `c1ccc2c(c1)Sc1ccccc1S2` as the molecule, how does the growth read?
A: 93.7%

Q: `CC/C(=C(/c1ccc(Cl)cc1)c1ccc(OCCCN(C)C)cc1)c1ccc(OC)cc1` was tested. Which growth did it give?
A: 51.7%

Q: How did the growth turn out when `COc1ccccc1/C=C/C(=O)c1nnn(-c2ccc(F)cc2)c1C` was run?
A: 38.2%

Q: `COc1cc(/C=C/c2cc(O)c(C(C)=O)c(O)c2)cc2c1O[C@]1(C)CC[C@@H](O)C(C)(C)[C@H]1C2` was tested. Which growth did it give?
A: 77.6%

Q: `CCOC(=O)c1ccc2c(c1)[n+](=O)c(C(C)=O)c(C(F)(F)F)n2[O-]` was tested. Which growth did it give?
A: -37% (active)

Q: How did the growth turn out when `Cc1ccc(C)c2c(C)c(C(=O)Nc3cccc(-n4cccn4)c3)oc12` was run?
A: 27.8% [50 µM]

Q: Which growth does the source give for `O=C(O)c1ccc(-n2cc(CNc3ccc(Oc4ccccc4)cc3)c(-c3ccccc3)n2)cc1` here?
A: 99.8%

Q: How did the growth turn out when `COc1ccc(-c2nc(-c3nc4cc(Cl)c(F)cc4[nH]3)c3ccccn23)cc1` was run?
A: 54.6%

Q: Which growth does the source give for `CCOC(=O)C1=C(c2ccccc2)N=C2SC=C(c3cccc([N+](=O)[O-])c3)N2C1c1ccc(O)cc1` (stereo not given) here?
A: 93.7%

Q: `O=C(/C=C/c1cccc(F)c1)c1cccc(OCCCOc2cccc(C(=O)/C=C/c3cccc(F)c3)c2)c1` was tested. Which growth did it give?
A: 75.2%

Q: `N#C/C(=C\c1ccc(Cl)cc1)n1nnc2cc(F)c(F)cc21` was tested. Which growth did it give?
A: 3.5% (active)

Q: Which growth does the source give for `O=C1CCN(Cc2ccccc2)C(=S)N1` here?
A: 110%

Q: How did the growth turn out when `O=C(Nc1ccc2c(O)cc(S(=O)(=O)O)cc2c1)c1ccc([N+](=O)[O-])cc1` was run?
A: 95.4%

Q: With `CCCCCCCCSC1=CC(=O)C(OC)=C(OC)C1=O` as the molecule, how does the growth read?
A: -75% (active)

Q: For `CCS/C(Nc1ccccc1)=C(\C#N)C(=O)Nc1ccc(OC)cc1`, which growth is on record?
A: -2.63% (active)

Q: For `CC(=O)N1N=C(c2ccc(C(F)(F)F)c(F)c2)CC1c1[nH]c(C)c(C(=O)NCC(F)(F)F)c1C` (stereo not given), which growth is on record?
A: 78.5%

Q: With `CN1CCN(c2nc(NCCNc3ccnc4cc(Cl)ccc34)c3ccccc3n2)CC1` as the molecule, how does the growth read?
A: -51.6% (active)

Q: How did the growth turn out when `COc1cc(/C=N/N(C)C)ccc1O` was run?
A: 95.8%

Q: With `C=C1C(=O)O[C@H]2[C@H]1CC/C(Cn1cc(-c3cc(C(F)(F)F)cc(C(F)(F)F)c3)nn1)=C\CC[C@@]1(C)O[C@@H]21` as the molecule, how does the growth read?
A: -56.7% (active)

Q: Which growth does the source give for `CCCC(=O)NC(c1ccc(N(CC)CC)cc1)c1cc(C)c2cccnc2c1O` (stereo not given) here?
A: -16.1% (active)

Q: With `COc1ccc(C2CC(c3cccc(Nc4ccnc5cc(Cl)ccc45)c3)=NN2C=O)cc1` (stereo not given) as the molecule, how does the growth read?
A: 7.85% (active)

Q: For `Cc1oc2nc[nH]c(=O)c2c1C(=O)/C=C/c1ccc(Cl)cc1`, which growth is on record?
A: 10.6%

Q: `O=C1C=CC(Nc2ccccc2[N+](=O)[O-])C1Nc1ccccc1[N+](=O)[O-]` (stereo not given) was tested. Which growth did it give?
A: -97.4% (active)

Q: For `O=C(/C=C/c1c[nH]c2ccccc12)c1ccc(O)c(CN2CCN(c3ccc(F)cc3)CC2)c1`, which growth is on record?
A: 97.4%

Q: Which growth does the source give for `CN1CCN(CCCNc2nccc(-c3c(-c4ccc(F)c(O)c4)nc4sccn34)n2)S1(=O)=O` here?
A: 92.9%
